Measured values as given in PubChem BioAssay (Tox21).
Results filed as inconclusive are left out. Where a call stands in place of a potency, no number is given. Calls of active or inactive are those of the source. Unless noted, the call rests on the fitted dose curve.

Experiments:
[1] = biological target: Acetylcholinesterase (Homo sapiens) (UniProt P22303); experiment: Acetylcholinesterase (AChE) small molecule antagonists: colormetric cell-based qHTS assay (AID 1347395); further: nearly all actives have a fitted effect of over 30% in size; further: potency means the concentration at half of the fitted maximal effect
Acetylcholinesterase (Homo sapiens), sequence (P22303 whole entry, looked up): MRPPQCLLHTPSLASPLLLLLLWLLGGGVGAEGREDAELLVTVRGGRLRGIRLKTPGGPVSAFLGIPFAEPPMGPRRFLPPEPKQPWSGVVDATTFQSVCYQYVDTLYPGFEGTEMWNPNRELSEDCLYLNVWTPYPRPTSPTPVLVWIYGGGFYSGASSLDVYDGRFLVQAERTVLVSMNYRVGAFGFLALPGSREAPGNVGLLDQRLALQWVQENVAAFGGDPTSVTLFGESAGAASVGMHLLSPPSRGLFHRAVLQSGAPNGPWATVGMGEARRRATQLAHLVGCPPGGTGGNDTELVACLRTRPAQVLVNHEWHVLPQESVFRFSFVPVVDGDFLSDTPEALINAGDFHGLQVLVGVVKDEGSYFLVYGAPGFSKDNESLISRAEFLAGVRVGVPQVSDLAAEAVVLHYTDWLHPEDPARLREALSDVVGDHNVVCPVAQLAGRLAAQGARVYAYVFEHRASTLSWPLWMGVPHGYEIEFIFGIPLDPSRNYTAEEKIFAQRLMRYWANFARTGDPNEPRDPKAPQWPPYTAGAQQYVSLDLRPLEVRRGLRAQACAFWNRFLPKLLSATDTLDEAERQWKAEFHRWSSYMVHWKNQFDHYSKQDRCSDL
How it was run: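 Colorimetric read-out: DTNB detects thiocholine released when cellular AChE in SH-SY5Y cells hydrolyses acetylthiocholine. Cells attached overnight, received compound for 30 min at 37 C, then substrate mix for 90 min at 37 C.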

[2] = biological target: Acetylcholinesterase (Homo sapiens) (UniProt P22303); experiment: Acetylcholinesterase (AChE) small molecule antagonists: enzyme-based qHTS assay (AID 1347397); details: Potency: AChE enzyme activity inhibition; outcome: AChE enzyme activity inhibition; further: nearly all actives have a fitted effect of over 55% in size; further: potency means the concentration at half of the fitted maximal effect
How it was run: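 Recombinant human AChE, dispensed at 50 mU/mL, was preincubated with Tox21 10K compounds or DMSO vehicle for 30 min at room temperature. DTNB plus acetylthiocholine was then added, and thiocholine was measured colorimetrically after a further 10 min.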

[3] = biological target: Acetylcholinesterase (Homo sapiens) (UniProt P22303); experiment: Acetylcholinesterase (AChE) small molecule antagonists: enzyme-based qHTS assay with human liver microsomes (AID 1347399); details: Potency: qHTS inhibition; outcome: qHTS inhibition; further: nearly all actives have a fitted effect of over 60% in size
How it was run: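 Recombinant human AChE (50 mU/mL in the enzyme mix) and human liver microsomes (0.25 mg/mL final) were preincubated with compound and NADPH (0.25 mg/mL final) for 30 min at 37 C. Acetylthiocholine/DTNB was then added; thiocholine was read colorimetrically after 10 min at room temperature.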

[4] = biological target: Acetylcholinesterase (Homo sapiens) (UniProt P22303); experiment: Acetylcholinesterase (AChE) small molecule antagonists: fluorescence cell-based qHTS assay (AID 1347398); details: Potency: AChE activity; outcome: AChE activity; further: nearly all actives have a fitted effect of over 50% in size; further: potency means the concentration at half of the fitted maximal effect
How it was run: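 Human SH-SY5Y cells were plated overnight at 37 C, exposed to compound for 30 min at 37 C, 5% CO2, then given acetylthiocholine plus Thiolite Green for 40 min at room temperature; thiocholine fluorescence (Ex/Em 490/520 nm) reports endogenous AChE activity.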

[5] = biological target: Glucocorticoid receptor (Homo sapiens) (UniProt P04150); experiment: qHTS assay to identify small molecule antagonists of the glucocorticoid receptor (GR) signaling pathway (AID 720692; active means well fitted inhibition curve with a large enough effect in the signal ratio in the repeat runs, not every such curve was filed as active; the % refers to the signal ratio)
Glucocorticoid receptor (Homo sapiens), sequence (P04150 whole entry, looked up): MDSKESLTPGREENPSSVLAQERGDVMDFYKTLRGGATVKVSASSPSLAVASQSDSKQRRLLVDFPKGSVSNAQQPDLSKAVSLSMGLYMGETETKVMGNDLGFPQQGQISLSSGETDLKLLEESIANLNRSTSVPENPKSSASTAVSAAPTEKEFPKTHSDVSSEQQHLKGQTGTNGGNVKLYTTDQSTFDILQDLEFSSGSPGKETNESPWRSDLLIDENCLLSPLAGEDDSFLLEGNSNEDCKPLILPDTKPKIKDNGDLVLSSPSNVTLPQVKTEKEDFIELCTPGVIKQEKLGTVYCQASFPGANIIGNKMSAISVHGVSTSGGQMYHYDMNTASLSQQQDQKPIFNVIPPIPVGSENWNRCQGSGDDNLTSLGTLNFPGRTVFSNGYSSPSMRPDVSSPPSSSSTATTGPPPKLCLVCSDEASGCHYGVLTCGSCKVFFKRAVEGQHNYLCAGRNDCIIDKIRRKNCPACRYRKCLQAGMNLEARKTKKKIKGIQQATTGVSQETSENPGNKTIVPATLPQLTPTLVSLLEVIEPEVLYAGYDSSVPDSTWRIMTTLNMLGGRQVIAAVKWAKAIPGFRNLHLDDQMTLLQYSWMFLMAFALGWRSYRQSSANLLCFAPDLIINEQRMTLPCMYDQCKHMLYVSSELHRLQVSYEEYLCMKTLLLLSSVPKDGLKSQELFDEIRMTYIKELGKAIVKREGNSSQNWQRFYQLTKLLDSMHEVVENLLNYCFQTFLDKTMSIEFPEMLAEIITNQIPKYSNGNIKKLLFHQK
How it was run: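 Dexamethasone (5 nM final) stimulated a stably integrated GRE-beta-lactamase reporter in HeLa cells during 18 h co-incubation with compounds; signal was quantified as fluorescence intensity of B/G FRET substrate after 2 h.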

Aromatase (Homo sapiens) = Aromatase (Homo sapiens) (UniProt P11511); experiment: qHTS assay to identify aromatase inhibitors (AID 743083; active means well fitted inhibition curve with a large enough effect in the repeat runs; further: series mostly up to about 70 µM; nearly all actives have a fitted effect of over 55% in size)
Aromatase (Homo sapiens), sequence (P11511 whole entry, looked up): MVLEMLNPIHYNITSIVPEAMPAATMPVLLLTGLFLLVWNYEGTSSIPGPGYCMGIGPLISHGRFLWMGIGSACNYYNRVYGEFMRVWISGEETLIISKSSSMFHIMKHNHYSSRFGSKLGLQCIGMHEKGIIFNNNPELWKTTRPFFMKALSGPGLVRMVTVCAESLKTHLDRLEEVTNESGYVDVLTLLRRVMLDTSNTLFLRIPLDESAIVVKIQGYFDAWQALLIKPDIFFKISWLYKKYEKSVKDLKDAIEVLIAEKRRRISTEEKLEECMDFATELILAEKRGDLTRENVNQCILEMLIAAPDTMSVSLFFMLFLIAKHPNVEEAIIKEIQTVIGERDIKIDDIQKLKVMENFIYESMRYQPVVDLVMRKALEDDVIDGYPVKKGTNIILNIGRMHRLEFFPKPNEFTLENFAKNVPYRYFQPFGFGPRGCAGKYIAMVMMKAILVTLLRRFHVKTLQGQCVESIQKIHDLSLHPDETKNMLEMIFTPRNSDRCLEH

`CCCCOc1cc(C(=O)OCCN(CC)CC)ccc1N` was tested. Which Potency [1] did it give?
Its Potency is “inactive”.

And the Potency [2]?
Its Potency is “inactive”.

And the Potency [3]?
Its Potency is “inactive”.

Which results are given for `CCCN(CCc1cccs1)[C@H]1CCc2c(O)cccc2C1`?
Potency [1]: 13.8 µM (active); Potency [4]: 11 µM (active)

For `CCOc1ccc2nc3cc(N)ccc3c(N)c2c1`, which Potency [1] is on record?
The Potency was 17.4 µM (active).

And the Potency [4]?
The Potency was 13.8 µM (active).

And the Potency [3]?
The Potency was “inactive”.

Which results are given for `CCC[C@@H]1C[C@@H](C(=O)N[C@@H]([C@H]2O[C@H](SC)[C@H](O)[C@@H](O)[C@H]2O)[C@@H](C)O)N(C)C1`?
Potency [1]: inactive; Potency [4]: inactive; Potency [3]: inactive

`Cc1ccc(O)c(N)c1` was tested. Which Potency [1] did it give?
Its Potency is “inactive”.

And the Potency [2]?
Its Potency is “inactive”.

What about the Potency [3] of the same molecule?
Its Potency is “inactive”.

`c1ccc(C(O[C@@H]2CCCN(CCc3ccc4c(c3)OCO4)C2)c2ccccc2)cc1` was tested. Which Potency [1] did it give?
The Potency was “inactive”.

And the Potency [2]?
The Potency was “inactive”.

And the Potency [3]?
The Potency was “inactive”.

Which Potency [1] does the source give for `COc1cc2nc(N3CCN(C(=O)C4CCCO4)CC3)nc(N)c2cc1OC` (stereo unspecified) here?
The Potency was 27.5 µM (active).

What about the Potency [4] of the same molecule?
The Potency was 12.3 µM (active).

How did the Potency [1] turn out when `O=C(O)CNC(=O)c1ccccc1I` was run?
The Potency was “inactive”.

And the Potency [4]?
Its Potency is “inactive”.

And the Potency [3]?
Its Potency is “inactive”.

Which results are given for `CC(=O)CC(c1ccc([N+](=O)[O-])cc1)c1c(O)c2ccccc2oc1=O` (stereo unspecified)?
Potency [1]: inactive; Potency [2]: inactive; Potency [3]: inactive

`CN(C(=O)c1c(O)c2ccccc2n(C)c1=O)c1ccccc1` was tested. Which Potency [1] did it give?
The Potency was “inactive”.

And the Potency [2]?
Its Potency is “inactive”.

What about the Potency [3] of the same molecule?
Its Potency is “inactive”.

What does the source list for `NCc1ccco1`?
Potency [1]: inactive; Potency [2]: inactive; Potency [3]: inactive

`CC1CCCCN1CCCOC(=O)c1ccc(OC2CCCCC2)cc1` (stereo unspecified) was tested. Which Potency [1] did it give?
Its Potency is 17.4 µM (active).

And the Potency [4]?
The Potency was 12.3 µM (active).

And the Potency [3]?
The Potency was “inactive”.

Which Potency [1] does the source give for `CCCCCCCCCCCCCCCC[N+](C)(C)CCN(Cc1ccc(OC)cc1)c1ncccn1` here?
The Potency was “inactive”.

And the Potency [2]?
Its Potency is 34.7 µM (active).

And the Potency [3]?
The Potency was “inactive”.

Which results are given for `CCCCCCCCCOC(=O)c1ccc(O)cc1`?
Potency [1]: inactive; Potency [4]: inactive; Potency [3]: inactive

For `C[C@@H](O)[C@H]1C(=O)N2C(C(=O)O)=C(S[C@@H]3CN[C@H](CNS(N)(=O)=O)C3)[C@H](C)[C@H]12`, which Potency [1] is on record?
Its Potency is “inactive”.

What about the Potency [2] of the same molecule?
Its Potency is “inactive”.

And the Potency [3]?
Its Potency is “inactive”.

For `CCCOc1sc(C(=O)N2CCC(c3cc(CN)ccc3F)CC2)c(C)c1Br`, which Potency [1] is on record?
The Potency was “inactive”.

What about the Potency [2] of the same molecule?
The Potency was 73 µM (active).

What about the Potency [3] of the same molecule?
Its Potency is “inactive”.

For `CCOC(=O)C(Br)c1ccccc1` (stereo unspecified), which Potency [1] is on record?
Its Potency is 71 µM (active).

And the Potency [2]?
The Potency was “inactive”.

And the Potency [3]?
Its Potency is “inactive”.

`CCCCCCCCCCCCCC[P+](CCCC)(CCCC)CCCC` (tested in a mixture with another compound) was tested. Which Potency [1] did it give?
Its Potency is “inactive”.

And the Potency [2]?
The Potency was “inactive”.

What about the Potency [3] of the same molecule?
The Potency was “inactive”.

What does the source list for `FC(F)(F)C(Cl)(Cl)Cl`?
Potency [1]: inactive; Potency [2]: inactive; Potency [3]: inactive

For `CC(CN)CC(C)(C)CCN` (stereo unspecified), which Potency [1] is on record?
The Potency was “inactive”.

What about the Potency [2] of the same molecule?
The Potency was “inactive”.

What about the Potency [3] of the same molecule?
The Potency was “inactive”.

How did the Potency [1] turn out when `CC(C)(C)NSc1nc2ccccc2s1` was run?
Its Potency is “inactive”.

What about the Potency [2] of the same molecule?
The Potency was “inactive”.

And the Potency [3]?
The Potency was “inactive”.

Which results are given for `Nc1nc2ccccc2n1Cc1ccc(F)cc1`?
Potency [1]: inactive; Potency [2]: inactive; Potency [3]: inactive

`CC(=O)[C@H]1CC[C@H]2[C@@H]3C=CC4=CC(=O)CC[C@@]4(C)[C@@H]3CC[C@]12C` was tested. Which Potency [1] did it give?
Its Potency is “inactive”.

And the Potency [2]?
The Potency was “inactive”.

What about the Potency [3] of the same molecule?
Its Potency is “inactive”.

How did the Potency [1] turn out when `Cc1oc(=O)oc1COC(=O)[C@@H]1N2C(=O)[C@@H](NC(=O)[C@H](N)c3ccccc3)[C@H]2SC1(C)C` was run?
Its Potency is “inactive”.

What about the Potency [2] of the same molecule?
Its Potency is “inactive”.

And the Potency [3]?
Its Potency is “inactive”.

With `O=[N+]([O-])c1ccc(O/N=C/c2cc(Br)c(O)c(Br)c2)c([N+](=O)[O-])c1` as the molecule, how does the Potency [1] read?
Its Potency is “inactive”.

What about the Potency [2] of the same molecule?
The Potency was “inactive”.

What about the Potency [3] of the same molecule?
The Potency was “inactive”.

Which Potency [1] does the source give for `CC(=O)O[C@H]1C[C@@H]2CC[C@@H]3[C@H](CC[C@@]4(C)[C@H]3C[C@H]([N+]3(C)CCCCC3)[C@@H]4OC(C)=O)[C@@]2(C)C[C@@H]1N1CCCCC1` here?
Its Potency is 17.4 µM (active).

And the Potency [4]?
The Potency was 6.92 µM (active).

And the Potency [3]?
The Potency was “inactive”.

For `CC(CO)(CO)[N+](=O)[O-]`, which Potency [5] is on record?
Its Potency is “inactive”.

And the Potency (Aromatase (Homo sapiens))?
The Potency was “inactive”.

And the Potency [1]?
Its Potency is “inactive”.

And the Potency [2]?
The Potency was “inactive”.

What about the Potency [3] of the same molecule?
Its Potency is “inactive”.

For `c1ccc(B(c2ccccc2)c2ccccc2)cc1`, which Potency [1] is on record?
Its Potency is “inactive”.

And the Potency [4]?
The Potency was “inactive”.

What does the source list for `CCN(CC)c1ccc(N)cc1`?
Potency [1]: 32.6 µM (active); Potency [4]: 32.6 µM (active); Potency [3]: inactive

What does the source list for `O=C(Nc1ccc(S(=O)(=O)N2CCOCC2)cc1)c1cc(Cl)ccc1NS(=O)(=O)c1ccc(Cl)s1`?
Potency [1]: inactive; Potency [4]: inactive; Potency [3]: inactive

Which Potency [1] does the source give for `CC(C)=CCOc1ccc(/C=C/C(=O)c2ccc(OCC=C(C)C)cc2OCC(=O)O)cc1` here?
The Potency was “inactive”.

What about the Potency [4] of the same molecule?
The Potency was “inactive”.

What about the Potency [3] of the same molecule?
Its Potency is “inactive”.

With `CCCCCCCCCCCCCCCCCCOS(=O)(=O)O` as the molecule, how does the Potency [1] read?
Its Potency is “inactive”.

What about the Potency [4] of the same molecule?
Its Potency is “inactive”.

And the Potency [3]?
The Potency was “inactive”.

What does the source list for `CC(=O)OCC(=O)[C@@]1(O)[C@H](OC(C)=O)C[C@H]2[C@@H]3CCC4=CC(=O)C=C[C@]4(C)[C@@]3(F)[C@@H](O)C[C@@]21C`?
Potency [1]: inactive; Potency [4]: inactive; Potency [3]: inactive

`OCCc1ccncc1` was tested. Which Potency [1] did it give?
Its Potency is “inactive”.

And the Potency [4]?
Its Potency is “inactive”.

And the Potency [3]?
Its Potency is “inactive”.

How did the Potency [1] turn out when `Cc1c(C)n(Cc2ccccc2)c2ccc(C(=O)OCCN(C)C)cc12` was run?
The Potency was “inactive”.

What about the Potency [4] of the same molecule?
Its Potency is 13.8 µM (active).

What about the Potency [3] of the same molecule?
Its Potency is “inactive”.

Which results are given for `O=C(Oc1ccccc1)c1cccc(C(=O)Oc2ccccc2)c1`?
Potency [1]: inactive; Potency [4]: inactive; Potency [3]: inactive

For `CCOc1nc2cccc(C(=O)OC(C)OC(=O)OC3CCCCC3)c2n1Cc1ccc(-c2ccccc2-c2nn[nH]n2)cc1` (stereo unspecified), which Potency [1] is on record?
The Potency was “inactive”.

And the Potency [4]?
Its Potency is “inactive”.

What about the Potency [3] of the same molecule?
Its Potency is “inactive”.

For `Cc1ccco1`, which Potency [1] is on record?
The Potency was “inactive”.

What about the Potency [4] of the same molecule?
The Potency was “inactive”.

What about the Potency [3] of the same molecule?
Its Potency is “inactive”.

How did the Potency [1] turn out when `CC/C=C\CCCCO` was run?
The Potency was “inactive”.

What about the Potency [4] of the same molecule?
Its Potency is “inactive”.

And the Potency [3]?
Its Potency is “inactive”.
